Records with an inconclusive call do not appear. Active and inactive are the calls of the source. Calls follow the shape of the dose curve; as a rule, active = well fitted inhibition curve with a large enough effect; inconclusive = small, poorly fitted or top-dose-only effect; inactive = no such curve, though single readings can be large or run the other way.
test: Confirmation assay for measurement of the activity of small molecule inhibitors on Zika virus induced Caspase-3 activity in human astrocytes; details: ZIKV-induced caspase-3/7 luminescence, 6 h; series mostly up to 46.1 µM
Method in brief: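 Percent inhibition was derived from Caspase-Glo 3/7 luminescence, scaled between uninfected cells and ZIKV-infected cells. Astrocytes got compound 1 h before 2 FFU/cell ZIKV, then 6 h infection at 37 C.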

Row | SMILES | Potency
1 | CN1CC(=O)N/C1=N/C(=O)Nc1cccc(Cl)c1 | 10.9 µM (active)
2 | COc1ccc(-c2coc3cc(O)ccc3c2=O)cc1 | 15.5 µM (active)
3 | CC(C(=O)O)c1ccc(C(=O)c2ccccc2)s1 (stereo unspecified) | 6.15 µM (active)
4 | CC(C)Oc1ccc2c(=O)c(-c3ccccc3)coc2c1 | 10.9 µM (active)
5 | O=C(Nc1ccc([N+](=O)[O-])cc1Cl)c1cc(Cl)ccc1O | 1.73 µM (active)
6 | N#C/C(=C\c1ccc(O)c(O)c1)C(=O)Nc1ccccc1 | 21.8 µM (active)
7 | CC1(C)OC2=C(C(=O)c3ccccc3C2=O)[C@H](NCc2ccccc2)[C@H]1O | 35.5 µM (active)
8 | CC(C)(C)COc1ccc(-n2cc(C(=O)O)cn2)cc1C#N | 7.08 µM (active)
9 | O=C1c2ccccc2-[n+]2ccc3c([nH]c4ccccc43)c21 | 7.74 µM (active)
10 | CN(C)c1ccc(/C=C2\C(=O)Nc3ccccc32)cc1 | 8.69 µM (active)
11 | O=C(Nc1ncc([N+](=O)[O-])s1)c1cccs1 | 1.95 µM (active)
12 | CN(C)c1ccc2cc(C(=O)N[C@@H](CCCN=C(N)CCl)C(=O)NCc3ccccc3)ccc2c1 | inactive
13 | O=C1C(Cl)=C(NCCN2CCOCC2)C(=O)c2ncccc21 | 6.15 µM (active)
14 | Oc1ccc(/C=C/c2cc(O)cc(O)c2)cc1 | 15.5 µM (active)
15 | Clc1ccccc1-c1nc(-c2ccncc2)no1 | 6.15 µM (active)
16 | c1ccc2[nH]c(-c3cscn3)nc2c1 | 9.75 µM (active)
